# Laboratory results as given in PubChem BioAssay (NCATS).
# Records with an inconclusive call do not appear. A call without a number means that no potency is given here. The source made the active and inactive calls. Unless noted, calls come from the whole dose curve; as a rule, active = well fitted curve in the direction sought with a large enough effect; inconclusive = small, poorly fitted or top-dose-only effect, or another doubt; inactive = no such curve, though single readings can be large; an effect the other way counts as inactive or inconclusive.
# Key:
# [1] = P-glycoprotein substrates identified in KB-8-5-11 adenocarcinoma cell line, qHTS therapeutic library screen (AID 1346987); note: nearly all actives have a fitted effect of over 65% in size; note: potency is the fitted concentration of half-maximal effect
# Method in brief: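 KB-8-5-11, a colchicine-selected P-gp-overexpressing KB-3-1 subline, was grown without colchicine for the assay. Cells were seeded at 500 cells/well, dosed in concentration-response and incubated 72 h at 37 degree C, 5% CO2. Viability was read by CellTiter-Glo luminescence.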
# [2] = Primary qHTS for inhibitors of nuclear receptor binding SET domain protein 2 (NSD2) in an isogenic RCH-ACV NSD2 p.E1099K mutant (9B) (AID 1645876); note: nearly all actives have a fitted effect of over 70% in size; note: potency is the fitted concentration of half-maximal effect
# [3] = Primary qHTS for inhibitors of nuclear receptor binding SET domain protein 2 (NSD2) in an RCH-ACV wild type WT cells (2C) (AID 1645877); note: nearly all actives have a fitted effect of over 70% in size; note: potency is the fitted concentration of half-maximal effect
# [4] = biological target: Glutathione peroxidase 1 (Homo sapiens) (UniProt P07203); experiment: Primary qHTS Assay for Inhibitors of Recombinant Selenoprotein Glutathione Peroxidase 1 (GPX1) (AID 1845191); note: nearly all actives have a fitted effect of over 65% in size
# Method in brief: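 10 nM GPX1 + cpd, 30 min RT; start w/ 1 mM GSH, 0.5 mM cumene hydroperoxide, 0.5 mM NADPH, 100 nM GR, 0.01% BSA; buffer 50 mM Tris-HCl pH 7.5, 2 mM EDTA, 150 mM NaCl; Fl 340/450, 0 & 15 min.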
# [5] = biological target: N-terminal Xaa-Pro-Lys N-methyltransferase 1 (Homo sapiens) (UniProt Q9BV86); experiment: Confirmatory qHTS for Inhibitors of N-terminal methyltransferase 1 (NTMT1): MTaseGlo Assay (AID 1645874); note: potency is the fitted concentration of half-maximal effect; nearly all actives have a fitted effect of over 65% in size
# Method in brief: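 NTMT1 (125 nM) preincubated 15 min with compound and 100 uM SAM, then 1 uM SPKRIA peptide added for 30 min at room temperature. SAH detected by MTase-Glo luminescence; normalized to no-enzyme and DMSO controls, fitted to 4-parameter Hill.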
# [6] = biological target: Catechol O-methyltransferase (Homo sapiens) (UniProt P21964); experiment: Confirmatory Screen for Target Class Profiling of Small Molecule Inhibitors of Methyltransferases (AID 1745852; calls by dose curve; note: potency is the fitted concentration of half-maximal effect); conditions: MTase-Glo luminescence, SAH detection, recombinant enzyme; measured here: COMT max response; stronger effect = lower value
# [7] = biological target: Guanidinoacetate N-methyltransferase (Homo sapiens) (UniProt Q14353); experiment: as above; conditions: activity change, negative = inhibition: at 57.3 µM (top of the series) unless noted
# [8] = biological target: Nicotinamide N-methyltransferase (Homo sapiens) (UniProt P40261); experiment: as above; conditions: MTase-Glo luminescence, SAH detection, recombinant enzyme; measured here: NNMT max response; stronger effect = lower value
# [9] = biological target: Phenylethanolamine N-methyltransferase (Homo sapiens) (UniProt P11086); experiment: as above; conditions: MTase-Glo luminescence, SAH detection, recombinant enzyme; measured here: PNMT max response; stronger effect = lower value
# [10] = biological target: Calcium and integrin-binding protein 1 (Homo sapiens) (UniProt Q99828); experiment: Primary qHTS for Identification of Calcium Integrin Binding Protein 1 (CIB1) Competitor (AID 1508620);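 note: GST tagged CIB1 binding a fluorescein labelled alphaIIb integrin peptide tracer; top concentration of the series differs between compounds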
# Method in brief: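 CIB1-GST (1 uM final) and compound incubated 15 min at room temperature before adding FITC-alphaIIb peptide tracer (100 nM final). Competition for binding read by fluorescence polarization (ex 480, em 540) after another 15 min at room temperature.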
# [11] = qHTS to identify inhibitors of the type 1 interferon - major histocompatibility complex class I in skeletal muscle: primary screen against the NCATS Mechanism Interrogation Plate v5.0 (MIPE) Libary (AID 1347411); note: nearly all actives have a fitted effect of over 65% in size
# Method in brief: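 Immortalized human myoblasts (C25cl48) with HiBit knocked into endogenous HLA-B*08:01 were stimulated with 4 ng/ml IFN-beta and given compounds in 11-point 1:3 titration from 46 uM. After 24 h at 37 C, lytic HiBiT luminescence was read.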
# [12] = biological target: Phospholipid hydroperoxide glutathione peroxidase GPX4 (Homo sapiens) (UniProt P36969); experiment: Primary qHTS Assay for Inhibitors of Recombinant Selenoprotein Glutathione Peroxidase 4 (GPX4) (AID 1845192); conditions: outcome: dose series up to 50 µM unless noted; note: nearly all actives have a fitted effect of over 65% in size
# Method in brief: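 NADPH consumption, followed by fluorescence at 340/450 nm between 0 and 15 min, reports GPX4 activity via coupled glutathione reductase (100 nM). Enzyme 200 nM was pre-exposed to compound 30 min; 0.5 mM cumene hydroperoxide and 1 mM GSH served as substrates.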
# [13] = qHTS drug screen for cell cycle checkpoint inhibitors in PARPi-resistant BRCA-mutant ovarian cancer cell lines. (AID 1963452; calls by dose curve); conditions: PEO1/OlaR viability, CellTiter-Glo luminescence, 96 h, stronger effect = lower value
# Method in brief: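 PEO1, PEO4 and PEO1/OlaR ovarian cancer cells, 600 per well, exposed 96 h at 37C to a dilution series. Viability read by CellTiter-Glo luminescence, normalized to DMSO and empty wells; activity summarized as Z-AUC.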
# [14] = biological target: Cytochrome P450 2D6 (Homo sapiens) (UniProt P10635); experiment: Cytochrome P450 family 2 subfamily D member 6 (CYP2D6) small molecule antagonists: luciferase biochemical (cell-free) qHTS assay (AID 1645840; active = well fitted curve in the direction sought with a large enough effect in the repeat runs; an effect the other way counts as inactive or inconclusive; note: nearly all actives have a fitted effect of over 55% in size)
# Method in brief: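 P450-Glo luminescent screen: recombinant CYP2D6 enzyme–proluciferin substrate mix preincubated with compound 10 min at room temperature, then NADPH regeneration added for 1 h at room temperature. Detection reagent added for 20 min; luciferin light read as relative luminescence units.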
# [15] = biological target: Cytochrome P450 2C9 (Homo sapiens) (UniProt P11712); experiment: Cytochrome P450 family 2 subfamily C member 9 (CYP2C9) small molecule antagonists: luciferase biochemical (cell-free) qHTS assay (AID 1645842; active = well fitted curve in the direction sought with a large enough effect in the repeat runs; an effect the other way counts as inactive or inconclusive; note: potency is the fitted concentration of half-maximal effect; nearly all actives have a fitted effect of over 55% in size)
# Method in brief: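 Luminescence, after 20 min with luciferin detection reagent, reflected CYP2C9 turnover during a 1 h NADPH-driven reaction at 37C. Enzyme-substrate mix contained 0.4% bovine serum albumin and was preincubated with compound 10 min at room temperature.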
# [16] = biological target: Cytochrome P450 3A4 (Homo sapiens) (UniProt P08684); experiment: qHTS Assay for Inhibitors and Substrates of Cytochrome P450 3A4 (AID 884); note: nearly all actives have a fitted effect of over 50% in size
# Method in brief: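 20 nM human CYP3A4 with 25 uM Luciferin-PPXE (at KM) in 200 mM KPO4, preincubated 10 min with compound; NADPH regeneration started a 60 min RT reaction. Luciferin detected by luminescence, normalized to 57 uM ketoconazole as full inhibition.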
# [17] = Confirmation and Secondary Assay for Modulators of Hemoglobin Beta Chain Splicing at IVS2 654 locus (AID 910);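 note: HeLa cells stably carrying EGFP split by mutant beta-globin IVS2-654 intron; per-well total GFP intensity by laser scanning cytometry after 2-day treatment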
# Method in brief: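 Readout: per-well total peak green fluorescence (488 nm ex, 500–520 nm em) from objects 5–250 µm, reflecting correct splicing of an EGFP-654 reporter. Compounds were applied for 2 days at 37 °C to overnight-plated HeLa EGFP-654 cells; controls were DMSO and 500 nM IVS2-654 PNA.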
# [18] = Confirmation and Secondary Assay for Modulators of Hemoglobin Beta Chain Splicing at IVS2 705 locus (AID 930);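 note: HeLa cells stably expressing the EGFP-705 splicing reporter; GFP fluorescence per well restored by corrected splicing of the IVS2-705 intron in EGFP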
# Method in brief: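 Splice-correction reporter: EGFP cDNA split by beta-globin intron 2 bearing the 705 mutation, stably in HeLa. Compound incubation 2 days, 37C; fluorescent objects 5-250 µm summed per well.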
# [19] = biological target: Ubiquitin carboxyl-terminal hydrolase 1 (Homo sapiens) (UniProt O94782); experiment: Inhibitors of USP1/UAF1: Pilot qHTS (AID 504865);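 note: rhodamine fluorescence freed from ubiquitin-rhodamine substrate followed over time; top concentration of the series differs between compounds; nearly all actives have a fitted effect of over 35% in size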
# Method in brief: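 Kinetic fluorescence assay: 1nM USP1/UAF1, 15 min compound preincubation, then 150nM Ub-Rho; 480/540 nm.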
# [20] = tested on: Zika virus NS2B-NS3 protease; experiment: Primary screen GU AMC qHTS for Zika virus inhibitors (AID 1347154); note: nearly all actives have a fitted effect of over 70% in size
# Method in brief: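 Fluorogenic AMC-substrate cleavage by noncovalent NS2B-NS3 protease complex (25 nM, pH 8.0 Tris buffer with Tween 20) followed for 15 minutes at room temperature (~20% conversion). Percent inhibition from ex340/em450 signal change, fitted by 4-parameter Hill equation.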
# [21] = Primary qHTS for small molecule stabilizers of the endoplasmic reticulum resident proteome: Secreted ER Calcium Modulated Protein (SERCaMP) assay (AID 1508630)
# Method in brief: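 GLuc-SERCaMP-expressing SH-SY5Y cells, pretreated 16 h with compound, are challenged with thapsigargin to empty ER calcium stores; after 4 h, coelenterazine is added directly to the medium and luminescence is imaged.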
# [22] = measured here: PEO1 parental Z-AUC
# Sequence of Glutathione peroxidase 1 (Homo sapiens) (P07203 whole entry, looked up): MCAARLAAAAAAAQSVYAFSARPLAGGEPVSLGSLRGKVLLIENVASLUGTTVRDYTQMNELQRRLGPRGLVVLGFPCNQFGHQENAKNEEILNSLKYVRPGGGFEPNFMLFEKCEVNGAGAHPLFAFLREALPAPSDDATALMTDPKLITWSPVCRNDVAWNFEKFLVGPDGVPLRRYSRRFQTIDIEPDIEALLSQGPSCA
# Sequence of N-terminal Xaa-Pro-Lys N-methyltransferase 1 (Homo sapiens) (Q9BV86 whole entry, looked up): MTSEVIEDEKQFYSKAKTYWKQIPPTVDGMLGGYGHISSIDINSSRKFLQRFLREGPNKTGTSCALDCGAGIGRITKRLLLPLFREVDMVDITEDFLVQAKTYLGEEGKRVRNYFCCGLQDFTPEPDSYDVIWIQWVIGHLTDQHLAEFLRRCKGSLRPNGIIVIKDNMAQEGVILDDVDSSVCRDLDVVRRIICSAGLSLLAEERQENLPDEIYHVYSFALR
# Sequence of Phenylethanolamine N-methyltransferase (Homo sapiens) (P11086 whole entry, looked up): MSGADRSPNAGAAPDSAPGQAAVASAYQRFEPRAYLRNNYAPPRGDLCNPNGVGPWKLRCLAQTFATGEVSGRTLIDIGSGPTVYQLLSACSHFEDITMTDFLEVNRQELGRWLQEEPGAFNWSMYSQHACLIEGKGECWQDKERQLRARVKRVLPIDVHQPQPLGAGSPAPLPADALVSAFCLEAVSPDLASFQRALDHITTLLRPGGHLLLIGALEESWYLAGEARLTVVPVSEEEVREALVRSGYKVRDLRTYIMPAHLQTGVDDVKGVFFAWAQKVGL
# Sequence of Nicotinamide N-methyltransferase (Homo sapiens) (P40261 whole entry, looked up): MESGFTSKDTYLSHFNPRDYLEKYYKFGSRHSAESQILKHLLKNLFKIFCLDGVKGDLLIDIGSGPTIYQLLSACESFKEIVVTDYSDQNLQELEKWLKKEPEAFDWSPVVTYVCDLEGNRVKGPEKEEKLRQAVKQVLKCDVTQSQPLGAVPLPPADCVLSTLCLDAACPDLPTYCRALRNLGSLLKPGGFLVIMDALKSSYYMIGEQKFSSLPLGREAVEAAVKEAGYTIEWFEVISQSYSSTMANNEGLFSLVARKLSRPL
# Sequence of Catechol O-methyltransferase (Homo sapiens) (P21964 whole entry, looked up): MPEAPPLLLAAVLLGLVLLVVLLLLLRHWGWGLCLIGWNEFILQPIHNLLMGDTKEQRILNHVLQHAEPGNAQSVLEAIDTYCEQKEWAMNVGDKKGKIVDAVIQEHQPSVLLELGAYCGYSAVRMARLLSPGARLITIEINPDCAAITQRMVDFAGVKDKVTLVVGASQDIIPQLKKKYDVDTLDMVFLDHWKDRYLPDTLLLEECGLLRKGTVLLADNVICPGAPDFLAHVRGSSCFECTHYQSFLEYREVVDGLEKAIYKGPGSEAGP
# Sequence of Ubiquitin carboxyl-terminal hydrolase 1 (Homo sapiens) (O94782 whole entry, looked up): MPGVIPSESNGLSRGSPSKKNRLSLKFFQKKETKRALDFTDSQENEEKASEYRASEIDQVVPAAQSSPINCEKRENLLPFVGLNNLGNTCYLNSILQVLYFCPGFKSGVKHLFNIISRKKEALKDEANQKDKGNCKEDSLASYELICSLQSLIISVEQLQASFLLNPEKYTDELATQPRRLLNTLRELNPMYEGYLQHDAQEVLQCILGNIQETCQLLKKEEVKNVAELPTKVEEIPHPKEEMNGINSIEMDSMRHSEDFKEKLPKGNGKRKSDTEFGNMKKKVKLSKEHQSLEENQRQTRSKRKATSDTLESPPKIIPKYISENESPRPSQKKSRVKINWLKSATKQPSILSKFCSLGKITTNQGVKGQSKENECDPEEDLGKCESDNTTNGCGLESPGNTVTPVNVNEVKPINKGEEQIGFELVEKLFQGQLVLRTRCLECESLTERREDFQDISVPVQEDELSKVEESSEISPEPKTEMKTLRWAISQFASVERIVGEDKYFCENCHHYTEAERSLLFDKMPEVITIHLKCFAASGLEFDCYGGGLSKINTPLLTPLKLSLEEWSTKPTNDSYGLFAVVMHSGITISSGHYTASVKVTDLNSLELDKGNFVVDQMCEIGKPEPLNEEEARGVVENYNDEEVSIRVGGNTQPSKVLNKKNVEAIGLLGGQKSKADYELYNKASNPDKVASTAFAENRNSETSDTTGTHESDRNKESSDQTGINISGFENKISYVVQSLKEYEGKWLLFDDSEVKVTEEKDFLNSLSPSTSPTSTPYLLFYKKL
# Sequence of Cytochrome P450 2C9 (Homo sapiens) (P11712 whole entry, looked up): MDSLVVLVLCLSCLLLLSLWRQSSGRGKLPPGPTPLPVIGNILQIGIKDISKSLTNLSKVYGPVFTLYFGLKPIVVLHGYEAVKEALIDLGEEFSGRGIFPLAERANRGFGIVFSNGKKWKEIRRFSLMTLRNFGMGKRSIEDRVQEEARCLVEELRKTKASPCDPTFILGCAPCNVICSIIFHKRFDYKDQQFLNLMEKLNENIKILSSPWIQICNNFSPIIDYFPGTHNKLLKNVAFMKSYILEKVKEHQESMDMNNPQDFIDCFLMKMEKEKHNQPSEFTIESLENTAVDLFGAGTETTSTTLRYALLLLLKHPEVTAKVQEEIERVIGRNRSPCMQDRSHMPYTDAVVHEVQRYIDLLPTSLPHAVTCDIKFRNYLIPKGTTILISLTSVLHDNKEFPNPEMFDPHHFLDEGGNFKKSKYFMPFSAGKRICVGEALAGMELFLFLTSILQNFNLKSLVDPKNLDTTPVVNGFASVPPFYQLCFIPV
# Sequence of Phospholipid hydroperoxide glutathione peroxidase GPX4 (Homo sapiens) (P36969 whole entry, looked up): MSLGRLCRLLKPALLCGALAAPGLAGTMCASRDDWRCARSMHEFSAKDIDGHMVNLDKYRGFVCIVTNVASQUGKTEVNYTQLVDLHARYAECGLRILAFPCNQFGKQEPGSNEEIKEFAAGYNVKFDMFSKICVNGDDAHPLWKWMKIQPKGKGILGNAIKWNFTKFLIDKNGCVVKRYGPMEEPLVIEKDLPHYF
# Sequence of Cytochrome P450 2D6 (Homo sapiens) (P10635 whole entry, looked up): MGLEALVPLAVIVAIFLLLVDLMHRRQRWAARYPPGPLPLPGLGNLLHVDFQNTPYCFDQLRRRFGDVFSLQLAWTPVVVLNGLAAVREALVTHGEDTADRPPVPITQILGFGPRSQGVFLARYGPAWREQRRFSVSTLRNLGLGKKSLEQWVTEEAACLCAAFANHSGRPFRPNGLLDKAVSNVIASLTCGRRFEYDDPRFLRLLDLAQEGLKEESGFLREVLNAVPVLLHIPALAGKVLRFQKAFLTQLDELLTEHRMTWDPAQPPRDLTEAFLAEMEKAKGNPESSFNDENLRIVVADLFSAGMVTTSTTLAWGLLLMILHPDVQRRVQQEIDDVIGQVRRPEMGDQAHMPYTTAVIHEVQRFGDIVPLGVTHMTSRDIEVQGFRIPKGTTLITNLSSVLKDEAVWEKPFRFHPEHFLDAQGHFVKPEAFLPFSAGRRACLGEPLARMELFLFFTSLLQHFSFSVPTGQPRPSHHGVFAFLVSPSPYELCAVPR
# Sequence of Cytochrome P450 3A4 (Homo sapiens) (P08684 whole entry, looked up): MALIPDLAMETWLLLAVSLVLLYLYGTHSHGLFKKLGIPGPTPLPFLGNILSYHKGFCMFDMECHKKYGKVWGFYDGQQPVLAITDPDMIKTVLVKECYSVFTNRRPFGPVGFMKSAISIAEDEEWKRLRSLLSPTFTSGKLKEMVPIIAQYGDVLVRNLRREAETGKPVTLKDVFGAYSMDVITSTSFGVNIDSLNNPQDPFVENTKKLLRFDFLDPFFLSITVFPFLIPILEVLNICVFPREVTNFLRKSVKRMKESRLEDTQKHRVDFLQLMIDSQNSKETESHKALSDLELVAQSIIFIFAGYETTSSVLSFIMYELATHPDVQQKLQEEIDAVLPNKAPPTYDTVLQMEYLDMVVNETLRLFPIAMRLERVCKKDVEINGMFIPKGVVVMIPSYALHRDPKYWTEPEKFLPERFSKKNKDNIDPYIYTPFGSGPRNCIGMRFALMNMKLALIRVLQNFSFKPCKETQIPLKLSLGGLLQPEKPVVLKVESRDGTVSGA
# Sequence of Calcium and integrin-binding protein 1 (Homo sapiens) (Q99828 whole entry, looked up): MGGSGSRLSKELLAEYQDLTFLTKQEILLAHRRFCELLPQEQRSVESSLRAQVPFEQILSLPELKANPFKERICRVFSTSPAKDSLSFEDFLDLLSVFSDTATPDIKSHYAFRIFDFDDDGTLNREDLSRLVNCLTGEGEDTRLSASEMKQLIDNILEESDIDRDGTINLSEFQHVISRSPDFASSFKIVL
compound,measurement,setting,value
Cc1ccc(NS(=O)(=O)c2cc3c(cc2N[C@@H](C)CO)NC(=O)CC3)cc1C,Potency,[1],inactive
O=C1NCCSc2c1sc1ccc(O)cc21,Potency,[1],10.3 µM (active)
same,Potency,[2],5.8 µM (active)
same,Potency,[3],3.66 µM (active)
same,Potency,[4],inactive
O=S(=O)(/N=C/c1c(O)ccc2ccccc12)c1cccs1,Potency,[1],inactive
same,Potency,[2],inactive
same,Potency,[3],inactive
same,Potency,[4],inactive
CC/C(=C(/CC)c1ccc(O)c(CN(CC)CC)c1)c1ccc(O)c(CN(CC)CC)c1,Potency,[1],14.6 µM (active)
same,Potency,[2],9.2 µM (active)
same,Potency,[3],16.4 µM (active)
same,Potency,[4],inactive
CC(CCc1ccccn1)(CCc1ccccn1)C(=O)c1ccccc1,Potency,[1],inactive
same,Potency,[2],inactive
same,Potency,[3],inactive
same,Potency,[4],inactive
CN(C)c1ccc(Nc2c3ccc(NC(=O)CCN4CCCC4)cc3nc3cc(NC(=O)CCN4CCCC4)ccc23)cc1,Potency,[1],inactive
same,Potency,[5],6.49 µM (active)
same,activity,[6],-13%
same,Potency,[7],24.1 µM (active)
same,activity,[8],-39.2%
same,activity,[9],-14.2%
same,Potency,[4],inactive
Cc1ccc(NS(=O)(=O)c2cc3c(cc2N[C@@H](C)CO)NC(=O)CC3)cc1Cl,Potency,[1],inactive
same,outcome,[10],inactive
same,Potency,[4],inactive
Cc1cn(C2OC(CO)C(O)C2F)c(=O)[nH]c1=O (configuration not stated),Potency,[1],inactive
same,Potency,[2],inactive
same,Potency,[3],inactive
OCCn1cc(-c2ccc3c(c2)CC/C3=N\O)c(-c2ccncc2)n1,Potency,[1],inactive
same,Potency,[11],inactive
same,Potency,[4],inactive
same,Potency,[12],inactive
same,Z-AUC,[13],2.52 (inactive)
same,Z-AUC,[13]; [22],1.44
same,Z-AUC,[13]; measured here: PEO4 Z-AUC,1.33
O=c1cc(-c2ccc(O)cc2)oc2cc(OC3OC(CO)C(O)C(O)C3O)c(C3OC(CO)C(O)C(O)C3O)c(O)c12 (configuration not stated),Potency,[1],inactive
same,Potency,[2],inactive
same,Potency,[3],inactive
same,Potency,[4],inactive
CCOc1cccc2c1OC(c1ccc(F)cc1)C([N+](=O)[O-])=C2 (configuration not stated),Potency,[1],11.6 µM (active)
same,Potency,[2],5.8 µM (active)
same,Potency,[3],5.8 µM (active)
same,Potency,[4],inactive
Cc1ccc2cc(-c3c(C)ccc(C(=O)c4c(-c5ccccc5)n(C)n(-c5ccccc5)c4=O)c3N)ccc2n1,Potency,[1],16.4 µM (active)
same,Potency,[11],inactive
same,Potency,[4],inactive
same,Z-AUC,[13],-0.557 (inactive)
same,Z-AUC,[13]; [22],-0.233
same,Z-AUC,[13]; measured here: PEO4 Z-AUC,-0.0214
CC1CN(CC(=O)Nc2ccc3c(c2)Cc2cccc(-c4cc(=O)cc(N5CCOCC5)o4)c2S3)CC(C)O1 (configuration not stated),Potency,[1],inactive
same,Potency,[14],inactive
same,Potency,[15],2.68 µM (active)
C[C@]1(C(=O)Nc2ccc(F)nc2)CCCN1c1nc(Nc2cc(C3CC3)[nH]n2)c2cccn2n1,Potency,[1],2.91 µM (active)
same,Potency,[2],1.84 µM (active)
same,Potency,[3],0.92 µM (active)
Nc1ncnc2c1c(I)cn2C1OC(CO)C(O)C1O (configuration not stated),Potency,[16],inactive
same,outcome,[17],inactive
same,outcome,[18],inactive
same,Potency,[19],inactive
same,Potency,[1],2.31 µM (active)
same,Potency,[20],inactive
same,Potency,[21],inactive
same,Potency,[5],0.851 µM (active)
same,Potency,[2],1.84 µM (active)
same,Potency,[3],1.03 µM (active)
same,activity,[6],-96.2%
same,Potency,[7],12.1 µM (active)
same,activity,[8],-88.4%
same,activity,[9],-97.6%
same,Potency,[4],inactive
